From PubChem BioAssay AID1159580 (chemical genetic matrix, 2015)
Several values for one entry are separate records, joined by “and”; a condition that tells them apart may be missing. Identical values can stand only once. Hit rate of the full screen: of about 5,500 compounds, about 2,000 (36%) were called active. About 18% were inconclusive and are not listed. No stated cut-off is given here; in the data, active means normalized growth mostly below about 0.91 (no sharp cut-off); inconclusive means no clear call, values can overlap the other calls; inactive means mostly above about 0.92. Some of the results follow.

Assay: chemical genetic growth profiling, strain panel (AID 1159580);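 further: tested at 20 µM; growth read once vehicle control cultures reached saturation at 30 °C; 1 = growth at the plate median or of vehicle wells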
Details: S. cerevisiae deletion strains, growth OD

Measured: normalized growth

CCCCC(CC)CN=C(N)NC(N)=NCCCCCCN=C(N)NC(N)=NCC(CC)CCCC (stereo not drawn)
active: locus YAL021C, strain ccr4, stronger effect = lower value 0.063 | locus YAL026C, strain drs2, stronger effect = lower value 0.0642 | locus YAL030W, strain snc1, stronger effect = lower value 0.0574 | locus YBL061C, strain skt5, stronger effect = lower value 0.0589 | locus YBR009C, strain hhf1, stronger effect = lower value 0.0622 | locus YBR021W, strain FUR4, stronger effect = lower value 0.097 | locus YBR023C, strain chs3, stronger effect = lower value 0.064 | locus YBR171W, strain sec66, stronger effect = lower value 0.0773 | locus YBR229C, strain ROT2, stronger effect = lower value 0.056 | locus YBR231C, strain swc5, stronger effect = lower value 0.0612 | locus YBR279W, strain paf1, stronger effect = lower value 0.0581 | locus YCL011C, strain gbp2, stronger effect = lower value 0.0577 | locus YCL016C, strain dcc1, stronger effect = lower value 0.0603 | locus YCL029C, strain bik1, stronger effect = lower value 0.0601 | locus YCL069W, strain vba3, stronger effect = lower value 0.0617 | locus YCR088W, strain abp1, stronger effect = lower value 0.0627 | locus YDL005C, strain med2, stronger effect = lower value 0.0747 | locus YDL035C, strain GPR1, stronger effect = lower value 0.0524 | locus YDL040C, strain nat1, stronger effect = lower value 0.0565 | locus YDL074C, strain BRE1, stronger effect = lower value 0.0887 | locus YDL101C, strain DUN1, stronger effect = lower value 0.0654 | locus YDL134C, strain PPH21, stronger effect = lower value 0.0565 | locus YDL185W, strain tfp1, stronger effect = lower value 0.0566 | locus YDL192W, strain arf1, stronger effect = lower value 0.0604 | locus YDR001C, strain nth1, stronger effect = lower value 0.061 | locus YDR069C, strain doa4, stronger effect = lower value 0.0611 | locus YDR101C, strain arx1, stronger effect = lower value 0.0576 | locus YDR137W, strain rgp1, stronger effect = lower value 0.0839 | locus YDR159W, strain sac3, stronger effect = lower value 0.086 | locus YDR162C, strain NBP2, stronger effect = lower value 0.0531 | locus YDR195W, strain ref2 0.115 | locus YDR297W, strain sur2, stronger effect = lower value 0.0561 | locus YDR318W, strain mcm21, stronger effect = lower value 0.0605 | locus YDR334W, strain swr1, stronger effect = lower value 0.0645 | locus YDR335W, strain msn5, stronger effect = lower value 0.062 | locus YDR388W, stronger effect = lower value 0.0558 | locus YDR392W, strain spt3, stronger effect = lower value 0.0874 | locus YDR502C, strain sam2, stronger effect = lower value 0.0583 | locus YEL003W, strain gim4, stronger effect = lower value 0.054 | locus YEL037C, strain rad23, stronger effect = lower value 0.0582 | locus YEL061C, strain CIN8 (second series), stronger effect = lower value 0.06 | locus YEL061C, strain CIN8, stronger effect = lower value 0.0537 | locus YER015W, strain faa2, stronger effect = lower value 0.0615 | locus YER016W, strain bim1, stronger effect = lower value 0.0587 | locus YER110C, stronger effect = lower value 0.0718 | locus YER111C, strain swi4, stronger effect = lower value 0.0729 | locus YER155C, strain BEM2 (second series), stronger effect = lower value 0.09 | locus YER155C, strain BEM2, stronger effect = lower value 0.0673 | locus YER167W, strain BCK2, stronger effect = lower value 0.0573 | locus YFR010W, strain ubp6, stronger effect = lower value 0.0674 | locus YGL078C, strain dbp3, stronger effect = lower value 0.0573 | locus YGL086W, strain mad1, stronger effect = lower value 0.0562 | locus YGL167C, strain pmr1, stronger effect = lower value 0.071 | locus YGL173C, strain kem1, stronger effect = lower value 0.0685 | locus YGL227W, strain vid30, stronger effect = lower value 0.0653 | locus YGL240W, strain doc1, stronger effect = lower value 0.0743 | locus YGL248W, strain PDE1, stronger effect = lower value 0.0546 | locus YGL253W, strain hxk2, stronger effect = lower value 0.0547 | locus YGR078C, strain PAC10, stronger effect = lower value 0.0524 | locus YGR135W, strain pre9, stronger effect = lower value 0.0595 | locus YGR252W, strain gcn5, stronger effect = lower value 0.113 | locus YHR013C, strain ard1, stronger effect = lower value 0.109 | locus YHR027C, strain rpn1, stronger effect = lower value 0.0612 | locus YHR030C, strain SLT2, stronger effect = lower value 0.0544 and 0.0908 | locus YHR079C, strain IRE1 (second series), stronger effect = lower value 0.0569 | locus YHR079C, strain IRE1, stronger effect = lower value 0.106 | locus YHR094C, strain hxt1, stronger effect = lower value 0.0581 | locus YHR129C, strain ARP1, stronger effect = lower value 0.0586 | locus YHR142W, strain chs7, stronger effect = lower value 0.0728 | locus YHR200W, strain rpn10, stronger effect = lower value 0.0601 | locus YIL066C, strain RNR3, stronger effect = lower value 0.0539 | locus YIL073C, strain SPO22, stronger effect = lower value 0.104 | locus YIL125W, strain kgd1, stronger effect = lower value 0.0595 | locus YIR030C, strain dcg1, stronger effect = lower value 0.0594 | locus YJL092W, strain hpr5, stronger effect = lower value 0.0605 | locus YJL095W, strain BCK1 (second series), stronger effect = lower value 0.0569 | locus YJL095W, strain BCK1, stronger effect = lower value 0.0657 and 0.0991 | locus YJL115W, strain asf1, stronger effect = lower value 0.0737 | locus YJL129C, strain trk1, stronger effect = lower value 0.0818 | locus YJL134W, strain LCB3, stronger effect = lower value 0.0522 | locus YJL154C, strain vps35, stronger effect = lower value 0.0612 | locus YJL164C, strain tpk1, stronger effect = lower value 0.06 | locus YJL166W, strain qcr8, stronger effect = lower value 0.0603 | locus YJL168C, strain set2, stronger effect = lower value 0.0617 | locus YJL187C, strain SWE1 (second series), stronger effect = lower value 0.0584 | locus YJR043C, strain POL32, stronger effect = lower value 0.0684 | locus YJR066W, strain TOR1, stronger effect = lower value -0.00183 | locus YJR075W, strain HOC1, stronger effect = lower value 0.0661
